# From the supplement of paper PMC10646978
# ± gives the standard deviation.
# Assays:
# Conditions in all cases: modulator concentration 10 µM
# [1] = tested on: RAW-Dual (murine macrophage reporter line); assay: NF-kB reporter (SEAP) activity fold change vs agonist alone; higher = enhanced NF-kB activity
# Method in brief: (§1)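 Overnight stimulation with a PRR agonist followed pre-incubation for 1 hour at 37 °C with compound at 10 μM final. This was done in RAW-Dual murine macrophage reporter cells seeded at 50 000 per well in 384-well plates. NF-κB (SEAP, QUANTI-Blue absorbance at 620 nm) and IRF (Lucia luciferase, QUANTI-Luc luminescence) were read from the supernatant. Each reporter's fold change relative to the mean agonist-only control on the same plate was averaged over replicate plates.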
# [2] = tested on: RAW-Dual (murine macrophage reporter line); assay: IRF reporter (Lucia luciferase) activity fold change vs agonist alone; higher = enhanced IRF activity
# Method in brief: as §1
# [3] = tested on: RAW-Dual (murine macrophage reporter line); assay: viability score (confluency relative to resting cells, overnight) (fraction); higher = more viable, active = viable (0.7 or more)
# Method in brief: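 A compound met the cutoff when both of two confluency masks exceeded 70% of resting cells. Those masks were made with IncuCyte software from IncuCyte images of RAW-Dual macrophages treated overnight at 10 μM final. This is the basis of the viability score, which is confluency relative to resting cells.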
# [4] = agonist: CpG ODN 1826 0.5 ug/mL
SMILES,"NF-kB reporter [1, 4]",NF-kB reporter ([1]; agonist: LPS 0.1 ug/mL),NF-kB reporter ([1]; agonist: MPLA […]),IRF reporter ([2]; agonist: 3'3'-cGAMP 10 ug/mL),IRF reporter ([2]; agonist: LPS 0.1 ug/mL),IRF reporter ([2]; agonist: MPLA […]),viability score [3]
COc1ccc(-c2[nH]c(-c3ccccc3)nc2SCC(=O)NC2CCCC2)cc1,0.875 ± 0.061,1.07 ± 0.069,1.64 ± 0.11,0.892 ± 0.03,1.09 ± 0.095,1.11 ± 0.1,1 (active)
CC1=C(C(N)=O)C(c2cccs2)NC(=O)N1 (configuration not stated),0.974 ± 0.086,1.03 ± 0.12,0.944 ± 0.034,1.01 ± 0.15,0.963 ± 0.045,0.942 ± 0.063,0.999 (active)
CC1CC(=O)C2=C(C1)OC(N)=C(C#N)C2c1ccc(Cl)cc1 (configuration not stated),0.905 ± 0.093,1.06 ± 0.075,0.928 ± 0.042,0.721 ± 0.03,1 ± 0.07,0.909 ± 0.13,0.992 (active)
CN(C)C1C(O)=C(C(N)=O)C(=O)C2(O)C(O)=C3C(=O)c4c(O)ccc(Cl)c4C(O)C3CC12.Cl (configuration not stated),1.37 ± 0.35,1.1 ± 0.067,1.01 ± 0.067,0.894 ± 0.038,1.19 ± 0.14,1.08 ± 0.15,0.991 (active)
COC(=O)C1=COC(OC2OC(CO)C(O)C(O)C2O)C2C1CC(O)C2C (configuration not stated),1.04 ± 0.081,0.974 ± 0.099,0.994 ± 0.033,0.976 ± 0.063,0.946 ± 0.13,0.951 ± 0.24,0.998 (active)
CC(C)Oc1ccc(C(=O)N2CCC(c3ccccc3)S(=O)(=O)CC2)cc1 (configuration not stated),0.906 ± 0.061,1.07 ± 0.098,0.876 ± 0.049,0.928 ± 0.049,1.13 ± 0.069,1.09 ± 0.092,0.992 (active)
COc1ccccc1C=C(C#N)c1nc(-c2cc3cc(Br)ccc3oc2=O)cs1,0.951 ± 0.08,0.962 ± 0.075,0.943 ± 0.089,0.972 ± 0.069,1.31 ± 0.18,1.58 ± 0.27,1.02 (active)
Brc1ccc2ncnc(N3CCOCC3)c2c1,1.17 ± 0.097,1.39 ± 0.098,1.13 ± 0.05,0.357 ± 0.087,0.515 ± 0.039,0.592 ± 0.084,1 (active)
COc1ccc2oc(=O)c(-c3csc(NC(=O)C=CC(=O)O)n3)cc2c1,1.09 ± 0.099,0.895 ± 0.086,0.985 ± 0.027,0.353 ± 0.017,0.938 ± 0.11,0.844 ± 0.13,0.959 (active)
Clc1ccc(-c2nc(N3CCCCC3)nc3ccccc23)cc1,0.444 ± 0.033,0.975 ± 0.051,1.09 ± 0.041,0.839 ± 0.047,0.953 ± 0.073,1.39 ± 0.12,0.993 (active)
O=C(O)CCC(=O)c1ccc(-c2ccccc2)cc1,0.806 ± 0.11,0.842 ± 0.1,0.87 ± 0.07,0.931 ± 0.049,0.984 ± 0.087,0.999 ± 0.078,0.986 (active)
CC(=O)c1cc(Cl)ccc1OC(=O)c1ccccc1Cl,0.767 ± 0.07,0.803 ± 0.051,0.757 ± 0.062,0.543 ± 0.025,1.63 ± 0.12,1.8 ± 0.24,0.987 (active)
Oc1ccc(OCc2ccccc2)cc1,1.78 ± 0.25,1.51 ± 0.34,1.34 ± 0.095,0.665 ± 0.033,1.46 ± 0.27,1.42 ± 0.17,0.832 (active)
COc1ccc(C2N3CC4(C)CN2CC(C)(C3)C4O)cc1 (configuration not stated),0.816 ± 0.067,0.949 ± 0.046,0.966 ± 0.1,0.995 ± 0.055,1.49 ± 0.086,1.66 ± 0.15,1.01 (active)
O=C(Nc1ccc(S(=O)(=O)Nc2ccc(F)cc2)cc1)C(F)(F)F,0.992 ± 0.11,1.03 ± 0.069,0.93 ± 0.061,1.12 ± 0.027,1.37 ± 0.22,1.14 ± 0.098,1.01 (active)
CCOc1ccc(Cc2cc([C@@H]3O[C@H](SC)[C@@H](O)[C@H](O)[C@H]3O)ccc2Cl)cc1,0.968 ± 0.25,1.27 ± 0.072,1.06 ± 0.098,1.03 ± 0.053,0.957 ± 0.18,1.07 ± 0.11,0.694 (inactive)
COc1ccc(Cl)cc1C(=O)Nc1ccc(NC(=O)c2ccccc2)cc1,0.907 ± 0.079,1.12 ± 0.11,0.949 ± 0.057,0.937 ± 0.023,1.34 ± 0.2,1.09 ± 0.25,1.02 (active)
CC(=O)ON=C1C(C)=C(C#N)C2C1C2(C)C (configuration not stated),1.2 ± 0.096,1.01 ± 0.26,0.874 ± 0.32,0.718 ± 0.18,0.871 ± 0.25,0.857 ± 0.33,1.01 (active)
O=c1n(CCNS(=O)(=O)Cc2ccccc2)nc(C2CC2)n1-c1ccccc1,1.03 ± 0.052,1.08 ± 0.09,1.1 ± 0.074,1.03 ± 0.063,1.26 ± 0.08,1.22 ± 0.1,1.01 (active)
CCCCSc1nnc2c(n1)OC(c1cccc(O)c1)Nc1ccc(Br)cc1-2 (configuration not stated),0.765 ± 0.063,0.954 ± 0.073,0.996 ± 0.14,0.644 ± 0.031,0.931 ± 0.065,0.866 ± 0.075,1.02 (active)
N#CCCC1(CCC#N)S(=O)(=O)CC(c2ccc(Cl)cc2)CS1(=O)=O,0.67 ± 0.04,0.909 ± 0.056,0.623 ± 0.05,0.915 ± 0.031,1.26 ± 0.087,1.04 ± 0.091,0.97 (active)
N#C[C@@H]1CCCN1C(=O)CNC12CC3CC(CC(O)(C3)C1)C2,0.79 ± 0.14,0.851 ± 0.15,0.862 ± 0.048,0.863 ± 0.06,1.05 ± 0.18,1.11 ± 0.21,0.993 (active)
COc1cc(C2Oc3cc(C4Oc5cc(O)cc(O)c5C(=O)C4O)ccc3OC2CO)ccc1O (configuration not stated),1.11 ± 0.083,1.07 ± 0.057,1.13 ± 0.029,0.988 ± 0.082,0.93 ± 0.17,1 ± 0.17,0.981 (active)
CC(C)NC(=O)CCn1c(=O)c2cc(Cl)ccc2n2c(SCc3ccc(F)cc3)nnc12,0.992 ± 0.077,1.01 ± 0.093,1.1 ± 0.06,1.02 ± 0.056,1.15 ± 0.19,1.41 ± 0.39,0.964 (active)
CC(C)=CCCC(C)=CC=NNC(=S)Nc1ccc(C)cc1,0.855 ± 0.049,1.12 ± 0.075,1.02 ± 0.065,0.256 ± 0.019,1.55 ± 0.19,1.5 ± 0.18,0.997 (active)
COc1ccc(C(=O)Nc2cc(C)nc3c(C)cc(C)cc23)cc1OC,0.763 ± 0.18,0.948 ± 0.054,0.838 ± 0.055,0.501 ± 0.038,0.767 ± 0.15,0.746 ± 0.07,0.589 (inactive)
